Laboratory results: PubChem BioAssay (NCATS)
Results filed as inconclusive are left out. The source made the active and inactive calls. The call rests on the fitted dose curve; in most records, active means well fitted curve in the direction sought with a large enough effect; inconclusive means small, poorly fitted or top-dose-only effect, or another doubt; inactive means no such curve, though single readings can be large; an effect the other way counts as inactive or inconclusive.

How the values were obtained:
CRL-7250 = normal cell line; assay: Cytotoxic Profiling of Annotated Libraries Using Quantitative High-Throughput Screening (AID 1296008); conditions: Five cell lines viability, CellTiter-Glo ATP luminescence, 48-72 h; max response: hits give low values; further: nearly all actives have a fitted effect of over 60% in size; on max response: on the % scale 0 is the no-effect control and ±100 the full control effect
In short: (§1)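 Compounds were pin-transferred onto cells and incubated 48 or 72 hr at 37 degree Celsius, 95% humidity. CellTiter-Glo was added, plates sat 10 min at room temperature, then ATP-coupled luminescence was imaged as the viability read-out.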

HEK293 = assay: as above; conditions: Five cell lines viability, CellTiter-Glo ATP luminescence, 48-72 h; max response: hits give low values
In short: as §1

HaCat [1] = assay: as above; conditions: Five cell lines viability, CellTiter-Glo ATP luminescence, 48-72 h; max response: hits give low values
In short: as §1

KB-3-1 = assay: as above; conditions: Five cell lines viability, CellTiter-Glo ATP luminescence, 48-72 h; max response: hits give low values
In short: as §1

NIH3T3 [2] = assay: as above; conditions: Five cell lines viability, CellTiter-Glo ATP luminescence, 48-72 h; max response: hits give low values
In short: as §1

HACAT [3] = assay: qHTS assay to identify novel small-molecules to repurpose for Merkel cell carcinoma treatment (AID 1296009); conditions: MCC and control cell lines, CellTiter-Glo viability, 72 h; at 44.8 µM (top of the series) unless noted; further: nearly all actives have a fitted effect of over 60% in size
In short: (§2)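 Cells exposed to NPC (8-point) and MIPE (11-point) compound dilutions for 72 hr at 37 degree celsius; viability read by CellTiter-Glo luminescence, normalized to no-cell and DMSO in-plate controls.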

NIH3T3 [4] = assay: as above; conditions: MCC and control cell lines, CellTiter-Glo viability, 72 h; at 44.8 µM (top of the series) unless noted
In short: as §2

C33A = assay: Primary qHTS to identify gynecologic anti-cancer compounds using libraries of approved drugs and bioactive compounds (AID 1345084); conditions: Gynecologic cancer cell panel viability, ATPlite luminescence, 48 h; series mostly up to 57.5 µM; further: on the % scale 0 is the no-effect control and ±100 the full control effect; nearly all actives have a fitted effect of over 55% in size
In short: (§3)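 In this quantitative HTS, cell killing is estimated from loss of ATP-dependent luciferase light. Cells see five compound concentrations over a 48 h exposure.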

CAOV3 = assay: as above; conditions: Gynecologic cancer cell panel viability, ATPlite luminescence, 48 h; series mostly up to 57.5 µM
In short: as §3

CASKI = assay: as above; conditions: Gynecologic cancer cell panel viability, ATPlite luminescence, 48 h; series mostly up to 57.5 µM
In short: as §3

Es-2 = assay: as above; conditions: Gynecologic cancer cell panel viability, ATPlite luminescence, 48 h; series mostly up to 57.5 µM
In short: as §3

HeLa = assay: as above; conditions: Gynecologic cancer cell panel viability, ATPlite luminescence, 48 h; series mostly up to 57.5 µM
In short: as §3

Hek293T = assay: as above; conditions: Gynecologic cancer cell panel viability, ATPlite luminescence, 48 h, control line for the selectivity index; series mostly up to 57.5 µM
In short: as §3

JEG-3 = assay: as above; conditions: Gynecologic cancer cell panel viability, ATPlite luminescence, 48 h; series mostly up to 57.5 µM
In short: as §3

OV90 = assay: as above; conditions: Gynecologic cancer cell panel viability, ATPlite luminescence, 48 h; series mostly up to 57.5 µM
In short: as §3

O=C(O)CCc1c(C(=O)O)[nH]c2cc(Cl)cc(Cl)c12
inactive: max response (CRL-7250) -1.79% | max response (HEK293) -7.05% | outcome (HaCat [1]) | outcome (KB-3-1) | outcome (NIH3T3 [2]) | outcome (HACAT [3]) inactive [at 17.4 µM] | outcome (NIH3T3 [4]) inactive [at 17.4 µM] | Potency (C33A) | Potency (CAOV3) | outcome (CASKI) | Potency (Es-2) | Potency (HeLa) | Potency (Hek293T) | Potency (JEG-3) | Potency (OV90)

Cc1cn(-c2cc(NC(=O)c3ccc(C)c(Nc4nccc(-c5cnccn5)n4)c3)cc(C(F)(F)F)c2)cn1
inactive: max response (CRL-7250) -3.34% | max response (HEK293) -20.5% | outcome (HaCat [1]) | max response (KB-3-1) -2.9% | outcome (NIH3T3 [2]) | outcome (HACAT [3]) | outcome (NIH3T3 [4]) | Potency (C33A) | Potency (CAOV3) | outcome (CASKI) | Potency (Es-2) | Potency (HeLa) | Potency (Hek293T) | Potency (JEG-3) | Potency (OV90)

CCN(CCN(C)C)C(=O)CNCc1cc(C(N)=O)ccn1
inactive: outcome (CRL-7250) | max response (HEK293) 1.94% | outcome (HaCat [1]) | max response (KB-3-1) 7.84% | outcome (NIH3T3 [2]) | outcome (HACAT [3]) | outcome (NIH3T3 [4]) | Potency (C33A) | Potency (CAOV3) | outcome (CASKI) | Potency (Es-2) | Potency (HeLa) | Potency (Hek293T) | Potency (JEG-3) | Potency (OV90)

OC[C@@]1(O)CO[C@@H](OC[C@H]2O[C@@H](OCc3ccccc3)[C@H](O)[C@@H](O)[C@@H]2O)[C@@H]1O
inactive: max response (CRL-7250) 1.98% | max response (HEK293) 2.46% | outcome (HaCat [1]) | outcome (KB-3-1) | outcome (NIH3T3 [2]) | outcome (HACAT [3]) inactive [at 17.4 µM] | outcome (NIH3T3 [4]) inactive [at 17.4 µM] | Potency (C33A) | Potency (CAOV3) | outcome (CASKI) | Potency (Es-2) | Potency (HeLa) | Potency (Hek293T) | Potency (JEG-3) | Potency (OV90)

O=C(O)c1cc(C(F)(F)F)ccc1N1CC[C@H](OCc2ccccn2)C1
inactive: outcome (CRL-7250) | max response (HEK293) -6.22% | outcome (HaCat [1]) | max response (KB-3-1) 6.78% | outcome (NIH3T3 [2]) | outcome (HACAT [3]) | outcome (NIH3T3 [4]) | Potency (C33A) | Potency (CAOV3) | outcome (CASKI) | Potency (Es-2) | Potency (HeLa) | Potency (Hek293T) | Potency (JEG-3) | Potency (OV90)

CC(=O)OC12CC(C)C(O)C1/C=C(/COC1OC(CO)C(O)C(O)C1O)CCC1C(/C=C(\C)C2=O)C1(C)C (stereo not given)
inactive: max response (CRL-7250) -1.86% | max response (HEK293) -3.67% | outcome (HaCat [1]) | outcome (KB-3-1) | outcome (NIH3T3 [2]) | outcome (HACAT [3]) inactive [at 17.4 µM] | outcome (NIH3T3 [4]) inactive [at 17.4 µM] | Potency (C33A) | Potency (CAOV3) | outcome (CASKI) | Potency (Es-2) | Potency (HeLa) | Potency (Hek293T) | Potency (JEG-3) | Potency (OV90)

COC(=O)C1=CO[C@@H](O[C@@H]2O[C@H](CO[C@@H]3O[C@H](CO)[C@@H](O)[C@H](O)[C@H]3O)[C@@H](O)[C@H](O)[C@H]2O)[C@@H]2C(CO)=CC[C@H]12
inactive: max response (CRL-7250) -2.64% | max response (HEK293) 1.28% | outcome (HaCat [1]) | outcome (KB-3-1) | outcome (NIH3T3 [2]) | outcome (HACAT [3]) inactive [at 17.4 µM] | outcome (NIH3T3 [4]) inactive [at 17.4 µM] | Potency (C33A) | Potency (CAOV3) | outcome (CASKI) | Potency (Es-2) | Potency (HeLa) | Potency (Hek293T) | Potency (JEG-3) | Potency (OV90)

C[C@@H](NC(=O)c1cc(C(=O)N[C@@H](Cc2ccccc2)[C@H](O)CNC2CC2)cc(N(C)S(C)(=O)=O)c1)c1ccccc1
inactive: max response (CRL-7250) 2.97% | max response (HEK293) -6.18% | outcome (HaCat [1]) | max response (KB-3-1) -1.48% | outcome (NIH3T3 [2]) | outcome (HACAT [3]) | outcome (NIH3T3 [4]) | Potency (C33A) | Potency (CAOV3) | outcome (CASKI) | Potency (Es-2) | Potency (HeLa) | Potency (Hek293T) | Potency (JEG-3) | Potency (OV90)

CC(=O)OCC(Cc1ccccc1)NC(=O)C(Cc1ccccc1)NC(=O)c1ccccc1 (stereo not given)
inactive: outcome (CRL-7250) | max response (HEK293) -2.31% | outcome (HaCat [1]) | max response (KB-3-1) -0.456% | outcome (NIH3T3 [2]) | outcome (HACAT [3]) inactive [at 17.4 µM] | outcome (NIH3T3 [4]) inactive [at 17.4 µM] | Potency (C33A) | Potency (CAOV3) | outcome (CASKI) | Potency (Es-2) | Potency (HeLa) | Potency (Hek293T) | Potency (JEG-3) | Potency (OV90)

CC12CC(c3ccoc3)OC(=O)C1CCC1(C)C2CCC(O)C1(C)O (stereo not given)
inactive: outcome (CRL-7250) | max response (HEK293) 0.137% | outcome (HaCat [1]) | max response (KB-3-1) 6.59% | outcome (NIH3T3 [2]) | outcome (HACAT [3]) | outcome (NIH3T3 [4]) | Potency (C33A) | Potency (CAOV3) | outcome (CASKI) | Potency (Es-2) | Potency (HeLa) | Potency (Hek293T) | Potency (JEG-3) | Potency (OV90)

CC(O)C(O)/C=C/C=C/C(=O)O[C@@H]1C=C(C(=O)O)[C@](O)(CO)[C@@]2(C)CCCC(C)(C)[C@H]12 (stereo not given in full)
inactive: max response (CRL-7250) -15.6% | max response (HEK293) -10.2% | outcome (HaCat [1]) | max response (KB-3-1) 4.17% | outcome (NIH3T3 [2]) | outcome (HACAT [3]) inactive [at 17.4 µM] | outcome (NIH3T3 [4]) inactive [at 17.4 µM] | Potency (C33A) | Potency (CAOV3) | outcome (CASKI) | Potency (Es-2) | Potency (HeLa) | Potency (Hek293T) | Potency (JEG-3) | Potency (OV90)
